# HT1080 IDH1KD tx – qHTS for induction of synthetic lethality in tumor cells producing 2HG: qHTS for the HT-1080-IDH1KD cell line | HT-1080 IDH1 knockdown viability, ATP luminescence, 48 h | Potency, µM (titrated, usually from 46.1 µM), hits mostly cytotoxic | 2% of 360,000 active
#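 HT-1080-IDH1KD cells (IDH1 knocked down), 750/well in RPMI with 5% FBS, treated with compound 48 h at 37 degrees C. Viability by CellTiter-Glo luminescence, normalised to DMSO and no-cell wells; concentration-response curves classed.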
# IL1B secr inh – qHTS for Inhibitors of Inflammasome Signaling: IL-1-beta AlphaLISA Primary Screen; 4.7% of 360,000 active; activity change, % at 57.5 µM; THP-1 LPS/ATP IL-1B secretion, AlphaLISA, 16 h; stronger effect = lower value; AID 743279, 2014; in the data active = activity change below about -50%; inconclusive = mostly about -30% to -49%
#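 THP-1 cells pretreated 1 hr with compounds (up to 57.5 uM final), then stimulated with LPS (250 ng/mL final) plus ATP (1.25 mM final); secreted IL-1B measured by AlphaLISA after 16 hr, decreased signal indicating inhibition.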
# uPA generation – qHTS for Inhibitors of Cell Surface uPA Generation; AID 540303, 2011; cell surface uPA generation assay, qHTS; Potency, µM (highest dose often 38.3 µM), most hits filed as inhibitors; 0.31% of 330,000 active; active = well fitted inhibition curve with a large enough effect; inconclusive = small, poorly fitted or top-dose-only effect; inactive = no such curve, though single readings can be large or run the other way; tested in mouse RAW 264.7 cells; note: nearly all actives have a fitted effect of over 55% in size
# DT40 TDP1 CPT – qHTS for Inhibitors of human tyrosyl-DNA phosphodiesterase 1 (TDP1): qHTS in cells in presence of CPT | chicken DT40 Tdp1-/-;hTDP1 cells + 20 nM CPT, ATP luminescence, 48 h | Potency, µM (series often up to 46.2 µM), hits mostly inhibitors | 12% of 420,000 active; note: nearly all actives have a fitted effect of over 55% in size
#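 Chicken DT40 Tdp1-/- cells stably complemented with human TDP1 were seeded at 400 cells/well in medium containing 20 nM camptothecin, exposed to pin-transferred compounds, and grown at 37 °C for at least 48 hr. Viability was read as ATP luminescence.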
# HT1080-NT tox – qHTS for induction of synthetic lethality in tumor cells producing 2HG: qHTS for the HT-1080-NT fibrosarcoma cell line. Potency, µM (series often up to 46.1 µM), hits mostly cytotoxic. AID 686970, 2013. HT-1080-NT fibrosarcoma viability, CellTiter-Glo ATP luminescence, 48 h. 1.6% of 360,000 active;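 note: NT is the 2HG producing partner of a matched IDH1 knockdown line; nearly all actives have a fitted effect of over 55% in size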
#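 Toxicity toward the 2HG-producing NT line was scored as %Activity, normalised to DMSO and no-cell wells, from CellTiter-Glo luminescence after 48 hours' treatment.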
# DT40 TDP1 no CPT – qHTS for Inhibitors of human tyrosyl-DNA phosphodiesterase 1 (TDP1): qHTS in cells in absence of CPT; DT40 Tdp1-/- hTDP1 cells, no CPT, ATP luminescence, 48 h; Potency, µM (titrated, usually from 46.2 µM), most hits filed as inhibitors; 15% of 420,000 active; AID 686978, 2013; note: nearly all actives have a fitted effect of over 55% in size
#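 Growth of hTDP1-complemented DT40 Tdp1-knockout cells is measured by ATP luminescence after at least 48 hr compound exposure at 37 °C, with DMSO substituting for the 20 nM CPT used in the parallel screen.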
# A number is an active result; i = inactive; ? = inconclusive; nt = not tested or not shown; [ ] = dose if it differs, or a comment. Hits are enriched below; roughly 19% of the tested compounds scored in any of these assays. Unless noted, calls come from the whole dose curve; as a rule, active = well fitted curve in the direction sought with a large enough effect; inconclusive = small, poorly fitted or top-dose-only effect, or another doubt; inactive = no such curve, though single readings can be large; an effect the other way counts as inactive or inconclusive.
SMILES,HT1080 IDH1KD tx,IL1B secr inh,uPA generation,DT40 TDP1 CPT,HT1080-NT tox,DT40 TDP1 no CPT
CCN(CC)CCCN(C(=O)c1cccs1)c1nc(-c2ccc(OC)cc2)cs1,?,?,nt,18.4µM,?,20.6µM
CC1CCCCN1CCNC(=O)C1CCCN(c2ncnc3c2nc2n3CCCCC2)C1 (centres undefined),i,i,i,i,i,i
Cc1cccc(N2CCN(c3ncnc4onc(C)c34)CC2C)c1 (centres undefined),nt,nt,nt,4.6µM,nt,2.3µM
Cc1cc(C)cc(OCC(=O)Nc2ccc(Cl)c(-c3nc4ncccc4o3)c2)c1,nt,nt,nt,18.4µM,nt,?
Cc1cccc(Sc2ccc([N+](=O)[O-])cc2[N+](=O)[O-])n1,18µM,-171,i,3.3µM,?,3.3µM
Cc1cccc(Nc2cc(C)c3c(O)cccc3n2)c1C,?,-101.1,?,20.6µM,?,23.1µM
Nc1nc2c(nnn2C2CC(O)C(CO)O2)c(=O)[nH]1 (centres undefined),5.17µM,i,nt,29.1µM,?,?
O=C(O)C1C(=O)NCC1c1ccccc1 (centres undefined),i,i,i,i,i,i
CCOC(=O)c1c(NC(=O)c2ccccc2)sc2c1CCc1ccccc1-2,i,i,i,?,i,?
COc1ccc(CCNC(=O)C2CC(O)CN2S(=O)(=O)c2ccc(Cl)cc2)cc1OC (centres undefined),i,i,i,?,?,i
COc1ccc(NC(=O)COC(=O)C23CC4CC(CC(O)(C4)C2)C3)cc1Cl,i,i,i,?,i,?
O=C1NC(=O)C2(Br)Nc3ccc(Br)cc3C(=O)C2N1 (centres undefined),i,i,i,i,i,i
C/C(=N\NC(=S)Nc1cccc(C)c1)c1cccc(N)c1,i,i,i,0.92µM,i,0.92µM
COc1ccc(-c2nnc3ccc(SC(C(C)=O)C(C)=O)nn23)cc1OC,i,i,i,18µM,i,?
Cc1cc(C)cc(NC(=O)CCC(=O)Nc2nnc(C(C)C)s2)c1,i,i,i,i,i,i
CCC(Sc1nnc2c3ccccc3n(C)c2n1)C(=O)Nc1nnc(C(C)C)s1 (centres undefined),nt,nt,nt,?,nt,i
Cc1ccc(-c2cc(C(=O)N3CCN(S(=O)(=O)c4ccc(Br)s4)CC3)[nH]n2)c(C)c1,nt,nt,nt,12µM,nt,18µM
CCOc1ccc(N(CC(=O)NCC2CCCO2)S(=O)(=O)c2ccc(SC)cc2)cc1 (centres undefined),i,i,nt,12.6µM,i,i
Cc1cc(Sc2nc(N)ncc2[N+](=O)[O-])ncn1,6.5µM,-109,i,0.73µM,5.8µM,1.3µM
CC1C(=O)N2CCCc3cc(NC(=O)COc4ccc(Cl)cc4)cc1c32 (centres undefined),i,i,i,?,i,?
C=CCNC(=O)C1CC2Cn3c(nc4cc(Cl)c(Cl)cc43)C2N1C (centres undefined),i,i,i,i,i,i
COc1cc(NC(=O)c2cc(-c3ccccc3O)no2)cc(OC)c1OC,nt,nt,nt,2.3µM,nt,1.6µM
CCN(c1ccccc1)S(=O)(=O)c1nnc(NC(=O)COc2ccccc2F)s1,nt,nt,nt,i,nt,i
CC(C)/C=C1\CCc2c([nH]c3ccccc23)C1=O,i,i,i,i,i,i
CC(C)Cn1c(N)c(C(=O)COC(=O)CCc2nc3ccccc3s2)c(=O)n(C)c1=O,i,i,i,?,i,15µM
SMILES,HT1080 IDH1KD tx,IL1B secr inh,uPA generation,DT40 TDP1 CPT,HT1080-NT tox,DT40 TDP1 no CPT
CC1(Cc2ccccc2Cl)C(=O)Nc2c(Cl)ccc(Cl)c21 (centres undefined),?,i,nt,?,?,?
O=C1C=C(Nc2ccc(F)cc2)c2ccccc2C1=O,?,i,i,7.3µM,?,9.2µM
Cc1nc(CC(=O)N2CCC(n3c(C4CCC4)nc4cccnc43)CC2)cs1,nt,nt,nt,i[9.04 µM],nt,i
O=c1c2c([nH]c3ccccc13)CCCC2,i,i,i,?,i,8.2µM
CC(NC(=O)C1CCOCC1)c1nnc2n1CCN(Cc1ccc3cccnc3c1)CC2 (centres undefined),nt,nt,nt,i,nt,i
CC(C)c1c(C(=O)N(C)CC2CCCN(C)C2)cnn1-c1nccc(-c2cccs2)n1 (centres undefined),nt,nt,nt,?,nt,i
O=C1ON=C(c2ccccc2)/C1=C/c1ccccc1,i,-75.5,i,i,i,i
COCC(C)n1c(C)cc(C(=O)CSc2nnc(N)s2)c1C (centres undefined),i,i,i,?,i,?
CCOc1ccc(S(=O)(=O)n2nc(C)cc2C)c2ccccc12,i,i,i,23µM,i,?
COc1ccc(CCNC(=O)c2cc(=O)c3cc(C)ccc3o2)cc1,i,i,i,23µM,i,13µM
Cc1ccccc1CN1[C@H](C)[C@H](c2ccccc2)OCCS1(=O)=O,nt,nt,nt,?,nt,13µM
Cc1ccc(C(=O)N2CCN(c3ccccc3)CC2)cc1S(=O)(=O)N1CCCC1,i,i,i,29.1µM,i,?
CCOc1[nH]n(-c2ccc(Cl)cc2)c(=O)c1C=Nc1ccc(OC)cc1,i,i,i,?,i,?
O=S(=O)(c1ccc(F)cc1)N1CCN(c2nc(-c3cccs3)nc3ccccc23)CC1,i,nt,nt,?,i,?
COc1ccc(C(=O)N/N=C/c2ccc3cccc(OCc4ccccc4)c3n2)cc1,?,i,i,?,?,8.2µM
COc1ccc(NC(=O)C(=O)c2cc(C)n(-c3ccc(C)cc3)c2C)cc1Cl,nt,nt,nt,?,nt,8.2µM
CCCNS(=O)(=O)/C=C/c1ccccc1,i,i,i,i,i,i
CCN(Cc1ccccc1)S(=O)(=O)c1ccc(C(=O)Nc2nnc(C)o2)cc1,?,i,i,23µM,i,?
N#Cc1ccccc1COC(=O)c1ccc2c(c1)OCO2,i,i,i,i,i,?
O=C(NCC1CCCCC1)C1(CC2CC(c3cccc(Br)c3)=NO2)CCNCC1 (centres undefined),i,i,i,16µM,i,16µM
O=C(Cn1ncc2c3ccccc3n(Cc3ccccc3)c2c1=O)NCCCN1CCCC1=O,i,i,i,?,i,i
COc1ccc(-c2cc([C@H]3[C@@H]4C=CCC[C@@]4(C)C(=O)N3Cc3ccccc3)ccc2F)cc1,?,i,i,?,i,26µM
CCn1cc2nc(SCC(=O)Nc3ccc(OC)c(Cl)c3)n(Cc3ccc(OC)cc3)c(=O)c2n1,nt,nt,nt,i,nt,i
COc1ccc(-c2cc(C(=O)Nc3c(F)cc(F)cc3Br)no2)cc1,i,i,i,i,i,?
CCN(CC)CCN(Cc1cc2cc(C)c(C)cc2[nH]c1=O)C(=S)NCc1ccco1,?,-141.9,i,i,?,i
